Assay results reported in the supplement of paper PMC10849652.
Targets with a hit are over-represented here; the source holds about 7,900 in all. About 0.6% of all pairs of compound and target were hits.

How the values were obtained:
Assay in all cases: log2 fold change, soluble protein after heating vs DMSO (PISA); higher = thermal stabilisation; K562 cells, 10 uM, 30 min; active = over 0.2 and 3.5 SD of the protein, either way, in both replicates (recomputed)
[1] = compound: COC1=CC=C(C=C1)CN2C=CC3=C2C=C(C=C3)C(=O)NO
Procedure, shortened: (§1)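 K562 cells (2×10^6 cells/mL) were treated with 10 μM compound for 30 min, and aliquots were heated for 3 min over 48°C-58°C. Pooled aliquots were extracted in PBS with 0.5% NP-40 at 4°C, and the supernatant after 21,000xg for 90 min was measured by TMTpro 16plex LC-MS/MS with channel sums equalised. Reported thermal stability, relative to control samples and from duplicates, is a log2 fold change.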

filanesib = compound: CON(C)C(=O)N1N=C(c2cc(F)ccc2F)S[C@@]1(CCCN)c1ccccc1 [filanesib]
Procedure, shortened: as §1

zotarolimus = compound: CO[C@H]1C[C@@H]2CC[C@@H](C)[C@@](O)(O2)C(=O)C(=O)N2CCCC[C@H]2C(=O)O[C@H]([C@H](C)C[C@@H]2CC[C@H](n3cnnn3)[C@H](OC)C2)CC(=O)[C@H](C)/C=C(\C)[C@@H](O)[C@@H](OC)C(=O)[C@H](C)C[C@H](C)/C=C/C=C/C=C/1C [zotarolimus]
Procedure, shortened: as §1

alisertib = compound: COc1cc(Nc2ncc3c(n2)-c2ccc(Cl)cc2C(c2c(F)cccc2OC)=NC3)ccc1C(=O)O [alisertib]
Procedure, shortened: as §1

[2] = compound: COc1cccc2cc(-c3nc([C@H]4CC[C@H](C(=O)O)CC4)n4ncnc(N)c34)[nH]c12
Procedure, shortened: as §1

idasanutlin = compound: COc1cc(C(=O)O)ccc1NC(=O)[C@@H]1N[C@@H](CC(C)(C)C)[C@](C#N)(c2ccc(Cl)cc2F)[C@H]1c1cccc(Cl)c1F [idasanutlin]
Procedure, shortened: as §1

[3] = compound: COc1cc2nc(-c3cc(F)ccc3O)nc(N[C@@H]3CNC[C@H]3C(C)(C)O)c2cc1OC
Procedure, shortened: as §1

gefitinib = compound: COc1cc2ncnc(Nc3ccc(F)c(Cl)c3)c2cc1OCCCN1CCOCC1 [gefitinib]
Procedure, shortened: as §1

lapatinib = compound: CS(=O)(=O)CCNCc1ccc(-c2ccc3ncnc(Nc4ccc(OCc5cccc(F)c5)c(Cl)c4)c3c2)o1 [lapatinib]
Procedure, shortened: as §1

pictilisib = compound: CS(=O)(=O)N1CCN(Cc2cc3nc(-c4cccc5[nH]ncc45)nc(N4CCOCC4)c3s2)CC1 [pictilisib]
Procedure, shortened: as §1

Measured: log2 fold change

TRIQK (UniProt Q629K1)
inactive: [1] -0.002 | filanesib 0.1 | zotarolimus -0.08 | alisertib -0.142 | [2] 0.106

VPS72 isoform 2 (UniProt Q15906)
Sequence of UniProt Q15906 (Q15906 whole entry, looked up): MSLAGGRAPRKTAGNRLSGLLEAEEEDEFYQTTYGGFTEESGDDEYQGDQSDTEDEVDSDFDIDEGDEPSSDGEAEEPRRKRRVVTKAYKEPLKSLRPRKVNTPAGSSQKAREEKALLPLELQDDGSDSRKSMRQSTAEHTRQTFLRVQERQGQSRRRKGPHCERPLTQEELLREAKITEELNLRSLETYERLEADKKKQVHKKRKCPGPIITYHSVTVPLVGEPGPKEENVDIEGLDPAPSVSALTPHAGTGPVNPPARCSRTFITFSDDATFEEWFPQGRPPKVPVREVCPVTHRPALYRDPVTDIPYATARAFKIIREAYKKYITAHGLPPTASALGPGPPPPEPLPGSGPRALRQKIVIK
inactive: filanesib 0.084 | zotarolimus -0.008 | idasanutlin 0.062 | alisertib -0.066 | [3] -0.047 | gefitinib 0.033 | [2] -0.094 | lapatinib 0.012

VDAC1 (UniProt C9JI87)
inactive: filanesib 0.001 | zotarolimus -0.217 | idasanutlin -0.018 | alisertib -0.119 | [3] 0.161 | gefitinib -0.014 | [2] -0.014 | lapatinib -0.182

VWA3B isoform 6 (UniProt Q502W6)
Sequence of UniProt Q502W6 (Q502W6 whole entry, looked up): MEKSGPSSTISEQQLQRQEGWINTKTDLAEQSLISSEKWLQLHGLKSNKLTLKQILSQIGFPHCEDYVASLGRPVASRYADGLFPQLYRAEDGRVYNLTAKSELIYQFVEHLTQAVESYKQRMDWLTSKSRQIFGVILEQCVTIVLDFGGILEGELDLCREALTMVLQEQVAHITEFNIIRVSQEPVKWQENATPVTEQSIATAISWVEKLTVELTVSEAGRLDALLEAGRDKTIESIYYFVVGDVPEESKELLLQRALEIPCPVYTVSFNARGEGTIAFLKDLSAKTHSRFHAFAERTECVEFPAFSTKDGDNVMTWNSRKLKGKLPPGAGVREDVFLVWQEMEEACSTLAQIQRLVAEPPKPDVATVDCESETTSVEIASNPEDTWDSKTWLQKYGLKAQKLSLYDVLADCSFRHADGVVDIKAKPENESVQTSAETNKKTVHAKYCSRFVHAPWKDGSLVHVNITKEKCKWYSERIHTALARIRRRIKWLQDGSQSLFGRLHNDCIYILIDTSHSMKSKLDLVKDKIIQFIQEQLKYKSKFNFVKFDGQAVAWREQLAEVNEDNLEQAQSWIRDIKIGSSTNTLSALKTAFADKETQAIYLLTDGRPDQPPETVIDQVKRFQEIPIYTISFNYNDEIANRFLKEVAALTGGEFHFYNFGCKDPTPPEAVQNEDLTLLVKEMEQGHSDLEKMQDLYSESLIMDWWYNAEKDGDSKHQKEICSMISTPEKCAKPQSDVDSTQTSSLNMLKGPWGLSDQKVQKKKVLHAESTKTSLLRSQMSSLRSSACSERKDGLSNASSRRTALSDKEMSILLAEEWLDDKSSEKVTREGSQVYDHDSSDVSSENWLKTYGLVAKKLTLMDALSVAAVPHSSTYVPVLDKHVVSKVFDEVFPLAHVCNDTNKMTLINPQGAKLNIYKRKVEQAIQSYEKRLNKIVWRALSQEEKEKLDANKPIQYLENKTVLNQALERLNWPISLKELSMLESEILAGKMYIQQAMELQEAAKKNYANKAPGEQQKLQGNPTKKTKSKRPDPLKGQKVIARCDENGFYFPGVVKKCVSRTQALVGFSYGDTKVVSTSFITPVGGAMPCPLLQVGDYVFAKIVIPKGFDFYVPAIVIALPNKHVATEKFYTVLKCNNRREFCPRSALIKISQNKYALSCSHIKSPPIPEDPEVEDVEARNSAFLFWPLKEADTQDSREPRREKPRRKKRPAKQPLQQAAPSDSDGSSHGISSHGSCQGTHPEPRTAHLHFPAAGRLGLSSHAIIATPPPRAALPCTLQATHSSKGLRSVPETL
inactive: [1] -0.156 | zotarolimus -0.083 | idasanutlin -0.41 | alisertib -0.081 | [3] -0.272 | gefitinib 0.008 | [2] -0.022 | lapatinib 0.079 | pictilisib 0.118

UBXN8 (UniProt O00124)
Sequence of UniProt O00124 (O00124 whole entry, looked up): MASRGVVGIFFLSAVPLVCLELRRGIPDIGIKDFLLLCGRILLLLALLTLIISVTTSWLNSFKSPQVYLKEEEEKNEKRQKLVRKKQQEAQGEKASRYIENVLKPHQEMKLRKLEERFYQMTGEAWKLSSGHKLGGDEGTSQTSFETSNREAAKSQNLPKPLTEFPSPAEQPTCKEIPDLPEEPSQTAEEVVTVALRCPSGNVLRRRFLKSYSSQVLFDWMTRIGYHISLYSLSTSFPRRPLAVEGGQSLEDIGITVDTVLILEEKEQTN
inactive: filanesib 0.069 | zotarolimus -0.028 | idasanutlin -0.116 | [3] -0.035 | lapatinib 0.023 | pictilisib -0.002

TMEM219 (UniProt Q86XT9)
inactive: filanesib -0.065 | zotarolimus -0.181 | idasanutlin -0.017 | [3] -0.011 | gefitinib -0.029 | lapatinib 0.058 | pictilisib -0.277

U2AF1L5 (UniProt P0DN76)
inactive: [1] -0.034 | idasanutlin -0.051 | alisertib -0.517 | gefitinib -0.048 | [2] -0.238

XIAP (UniProt P98170)
Sequence of UniProt P98170 (P98170 whole entry, looked up): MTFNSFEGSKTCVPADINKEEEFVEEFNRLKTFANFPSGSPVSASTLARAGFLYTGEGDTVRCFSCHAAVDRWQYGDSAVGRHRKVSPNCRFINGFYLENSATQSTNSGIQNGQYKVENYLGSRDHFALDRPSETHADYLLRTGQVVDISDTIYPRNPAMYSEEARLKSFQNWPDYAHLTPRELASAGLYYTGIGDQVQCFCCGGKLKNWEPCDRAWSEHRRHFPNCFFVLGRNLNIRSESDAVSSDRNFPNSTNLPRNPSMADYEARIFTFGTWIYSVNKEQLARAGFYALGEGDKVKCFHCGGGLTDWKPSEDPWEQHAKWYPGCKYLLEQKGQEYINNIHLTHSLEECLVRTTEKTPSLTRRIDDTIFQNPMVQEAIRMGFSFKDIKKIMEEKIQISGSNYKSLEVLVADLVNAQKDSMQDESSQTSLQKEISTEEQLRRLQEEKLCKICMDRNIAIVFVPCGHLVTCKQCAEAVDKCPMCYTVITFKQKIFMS
inactive: filanesib 0.046 | zotarolimus 0.008 | idasanutlin 0.009 | alisertib 0.089 | [3] 0.085 | gefitinib 0.115 | [2] 0 | lapatinib -0.01 | pictilisib 0.054

UFM1 isoform 2 (UniProt P61960)
Sequence of UniProt P61960 (P61960 whole entry, looked up): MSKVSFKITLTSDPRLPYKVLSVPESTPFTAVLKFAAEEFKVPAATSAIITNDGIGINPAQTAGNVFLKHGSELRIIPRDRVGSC
inactive: filanesib -0.12 | zotarolimus -0.048 | idasanutlin 0 | alisertib -0.067 | [3] -0.085 | gefitinib 0.027 | [2] 0.008 | lapatinib -0.052 | pictilisib -0.062

WARS1 (UniProt G3V227)
inactive: zotarolimus 0.086 | idasanutlin -0.047

UTP20 (UniProt O75691)
inactive: [3] -0.087 | lapatinib 0.076

TSPAN13 (UniProt O95857)
Sequence of UniProt O95857 (O95857 whole entry, looked up): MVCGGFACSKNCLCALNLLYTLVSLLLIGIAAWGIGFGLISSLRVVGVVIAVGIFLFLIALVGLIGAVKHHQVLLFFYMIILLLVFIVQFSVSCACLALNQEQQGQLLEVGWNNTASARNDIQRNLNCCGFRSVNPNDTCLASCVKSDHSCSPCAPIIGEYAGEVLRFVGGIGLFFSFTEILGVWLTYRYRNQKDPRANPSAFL
inactive: filanesib -0.041 | zotarolimus 0.022 | alisertib -0.164 | [3] -0.013 | gefitinib 0.047 | [2] -0.064 | lapatinib -0.053 | pictilisib 0.053

WARS1 (UniProt G3V5U1)
inactive: [1] -0.557 | filanesib 0.025 | alisertib 0.391 | [2] -0.105

TVP23C (UniProt Q96ET8)
inactive: zotarolimus -0.006 | idasanutlin -0.124 | alisertib 0.007 | [3] -0.024 | [2] 0.235 | lapatinib -0.14 | pictilisib -0.029

UBAP2L (UniProt F8W726)
inactive: alisertib -0.074 | [3] -0.069 | gefitinib -0.012 | [2] -0.084 | lapatinib 0.067 | pictilisib 0.078

UBE2J2 isoform 3 (UniProt Q8N2K1)
inactive: filanesib 0.146 | zotarolimus -0.031 | idasanutlin 0.092 | [3] 0.134 | lapatinib -0.07 | pictilisib -0.145

WARS1 (UniProt G3V3P2)
inactive: filanesib 0.087

WDR4 isoform 3 (UniProt P57081)
inactive: filanesib -0.007 | pictilisib 0.359

TRIM23 (UniProt P36406)
inactive: [1] 0.019 | filanesib -0.031 | zotarolimus 0.036 | alisertib -0.078 | gefitinib 0.012 | [2] 0.039 | pictilisib 0.204

TMEM41A (UniProt Q96HV5)
Sequence of UniProt Q96HV5 (Q96HV5 whole entry, looked up): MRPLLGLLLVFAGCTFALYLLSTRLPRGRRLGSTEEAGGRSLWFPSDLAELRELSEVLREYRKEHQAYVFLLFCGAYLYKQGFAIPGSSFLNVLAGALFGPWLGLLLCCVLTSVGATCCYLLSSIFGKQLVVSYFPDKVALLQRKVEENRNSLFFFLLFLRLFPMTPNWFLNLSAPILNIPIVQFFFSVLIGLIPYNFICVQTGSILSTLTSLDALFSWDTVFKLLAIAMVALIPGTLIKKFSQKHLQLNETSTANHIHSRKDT
inactive: [1] -0.123 | filanesib -0.158 | idasanutlin 0.024 | alisertib -0.096 | [3] 0.088 | gefitinib 0.034 | [2] 0.092 | lapatinib -0.106 | pictilisib -0.047

ULBP1 (UniProt Q9BZM6)
inactive: filanesib 0.071 | zotarolimus 0.022 | idasanutlin 0.036 | alisertib -0.023 | [3] 0.164 | [2] 0.001 | lapatinib 0.002

WDR46, A0A0G2JJL1
inactive: [1] -0.108 | filanesib 0.533 | alisertib -0.167 | [3] -0.134 | gefitinib 0.039 | [2] -0.207 | lapatinib 0.154

WDR75 (UniProt Q8IWA0)
inactive: [1] -0.071 | zotarolimus -0.078 | idasanutlin 0.177 | alisertib -0.054 | [3] -0.04 | gefitinib 0.198 | [2] -0.078 | lapatinib -0.011

TRPT1 isoform 4 (UniProt Q86TN4)
Sequence of UniProt Q86TN4 (Q86TN4 whole entry, looked up): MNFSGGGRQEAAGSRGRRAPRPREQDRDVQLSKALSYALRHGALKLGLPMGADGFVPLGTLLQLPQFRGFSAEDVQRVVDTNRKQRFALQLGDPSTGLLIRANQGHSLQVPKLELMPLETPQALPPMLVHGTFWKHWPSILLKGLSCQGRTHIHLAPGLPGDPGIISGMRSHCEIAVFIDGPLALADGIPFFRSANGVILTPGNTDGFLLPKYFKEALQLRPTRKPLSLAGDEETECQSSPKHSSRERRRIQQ
inactive: [1] -0.088 | filanesib -0.053 | idasanutlin -0.194 | alisertib -0.055 | [2] -0.061

TUBA4A (UniProt C9JJQ8)
inactive: [1] 0.083 | filanesib 0.016 | zotarolimus -0.041 | [3] 0.052 | lapatinib 0.018

TMEM268 isoform 3 (UniProt Q5VZI3)
inactive: filanesib -0.064 | zotarolimus 0.104 | idasanutlin -0.135 | alisertib 0.014 | [3] -0.25 | gefitinib -0.079 | [2] 0.001 | lapatinib 0.09 | pictilisib -0.088

USP48 (UniProt Q86UV5)
Sequence of UniProt Q86UV5 (Q86UV5 whole entry, looked up): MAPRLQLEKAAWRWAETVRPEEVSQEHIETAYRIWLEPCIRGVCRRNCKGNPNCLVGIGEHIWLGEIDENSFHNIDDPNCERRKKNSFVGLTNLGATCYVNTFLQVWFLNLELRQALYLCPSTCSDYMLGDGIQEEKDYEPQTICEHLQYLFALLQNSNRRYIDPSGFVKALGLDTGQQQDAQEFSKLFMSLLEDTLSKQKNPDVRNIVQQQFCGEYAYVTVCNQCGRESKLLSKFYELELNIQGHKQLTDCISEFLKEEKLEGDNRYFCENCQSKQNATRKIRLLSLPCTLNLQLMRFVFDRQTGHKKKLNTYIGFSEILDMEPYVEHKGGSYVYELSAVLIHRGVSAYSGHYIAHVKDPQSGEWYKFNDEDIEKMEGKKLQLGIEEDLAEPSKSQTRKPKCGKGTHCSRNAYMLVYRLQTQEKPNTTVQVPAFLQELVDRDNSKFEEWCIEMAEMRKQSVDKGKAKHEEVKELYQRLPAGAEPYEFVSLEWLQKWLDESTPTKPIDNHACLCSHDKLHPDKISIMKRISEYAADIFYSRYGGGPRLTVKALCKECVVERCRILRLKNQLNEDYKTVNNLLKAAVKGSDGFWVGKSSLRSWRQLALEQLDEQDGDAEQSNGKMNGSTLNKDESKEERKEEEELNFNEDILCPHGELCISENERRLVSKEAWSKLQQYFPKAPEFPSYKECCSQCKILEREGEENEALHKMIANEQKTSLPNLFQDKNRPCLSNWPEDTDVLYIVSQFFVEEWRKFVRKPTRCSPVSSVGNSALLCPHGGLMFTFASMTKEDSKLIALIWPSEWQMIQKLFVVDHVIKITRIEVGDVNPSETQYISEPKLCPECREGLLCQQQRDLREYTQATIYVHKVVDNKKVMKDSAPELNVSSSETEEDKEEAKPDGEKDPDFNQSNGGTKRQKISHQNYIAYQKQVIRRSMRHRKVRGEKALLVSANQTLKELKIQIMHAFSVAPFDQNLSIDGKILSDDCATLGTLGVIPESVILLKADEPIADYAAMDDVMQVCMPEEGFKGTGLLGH
inactive: filanesib -0.016 | alisertib 0.19 | gefitinib 0.053 | [2] -0.031

TOM1 (UniProt O60784)
inactive: [1] 0.078 | filanesib -0.061 | alisertib 0.103 | [2] 0.094 | pictilisib 0.171

WARS1 (UniProt G3V277)
inactive: [1] -0.163 | filanesib 0.066 | idasanutlin 0.127 | alisertib 0.04 | gefitinib 0.021 | [2] 0.145 | pictilisib 0.095

TRIM5 (UniProt Q9C035)
inactive: filanesib 0.121 | zotarolimus -0.066 | idasanutlin -0.086

TMEM8A (UniProt Q9HCN3)
inactive: filanesib 0.188 | zotarolimus -0.093 | alisertib -0.153 | [3] -0.008 | gefitinib -0.038 | [2] 0.085 | lapatinib 0.065 | pictilisib 0.121

UBE2D1 (UniProt P51668)
inactive: filanesib -0.003 | zotarolimus -0.006 | idasanutlin -0.083 | alisertib 0.094 | [3] 0.137 | gefitinib -0.012 | [2] 0.002 | lapatinib -0.063 | pictilisib 0.021

TUT4 (UniProt Q5TAX3)
inactive: [1] -0.265 | filanesib 0.092 | zotarolimus -0.237 | alisertib -0.02 | [3] 0.158 | gefitinib 0.051 | [2] -0.025 | lapatinib 0.021 | pictilisib 0.009

XAB2 (UniProt Q9HCS7)
inactive: [1] -0.174 | alisertib -0.12 | [2] 0.105

TXNRD1 isoform 7 (UniProt Q16881)
Sequence of UniProt Q16881 (Q16881 whole entry, looked up): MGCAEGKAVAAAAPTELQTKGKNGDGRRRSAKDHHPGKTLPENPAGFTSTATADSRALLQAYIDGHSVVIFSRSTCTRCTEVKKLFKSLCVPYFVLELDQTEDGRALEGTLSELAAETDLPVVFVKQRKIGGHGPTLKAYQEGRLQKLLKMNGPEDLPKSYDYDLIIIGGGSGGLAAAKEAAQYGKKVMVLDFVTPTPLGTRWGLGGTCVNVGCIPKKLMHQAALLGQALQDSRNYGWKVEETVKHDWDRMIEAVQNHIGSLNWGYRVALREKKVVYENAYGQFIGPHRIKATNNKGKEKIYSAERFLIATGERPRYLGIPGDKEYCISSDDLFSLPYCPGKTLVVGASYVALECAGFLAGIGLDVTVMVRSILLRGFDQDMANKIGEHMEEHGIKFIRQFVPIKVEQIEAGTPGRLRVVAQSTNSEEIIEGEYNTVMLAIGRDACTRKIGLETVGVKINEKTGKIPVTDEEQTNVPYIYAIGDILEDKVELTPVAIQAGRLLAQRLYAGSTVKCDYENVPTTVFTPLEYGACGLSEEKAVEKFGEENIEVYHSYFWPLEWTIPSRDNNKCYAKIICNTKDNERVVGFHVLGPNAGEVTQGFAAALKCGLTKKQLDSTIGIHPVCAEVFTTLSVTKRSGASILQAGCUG
inactive: filanesib -0.034 | [3] 0.242 | lapatinib -0.07 | pictilisib 0.037
